Reference: PubChem BioAssay (NCI)
This is part of a sample that, as a whole, favours compounds with a hit. Of some 83,000 tested, about 20% had one in any assay.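 Each cell line was grown in a 96-well plate and treated with one concentration of compound for 48 hours. Values below 10 were considered active.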 Values without a mark were called inactive. Activity calls are given as the source filed them.

What follows are compounds tested on MDA-MB-468 breast (assay: NCI-60 one-dose screen, 48 h (100 = growth as untreated, 0 = no growth, -100 = all killed)). Conditions: 10 µM unless noted.
In the case of `C[C@@H]1COC(Nc2ccc3ncnc(Nc4ccc(OCc5nccs5)c(Cl)c4)c3c2)=N1`, the growth is reported as -16.4% (active). `Cc1cc(C(=O)Nc2ccc3cc(CN4CCOCC4)ccc3n2)c(C)n1-c1ccccc1` showed a growth of 26.7%. `C#CCOC(=O)Nc1ccccc1` was tested, and the growth was 117%.
